Reference: the supplement of paper PMC12067093, “Discovery and optimisation of a covalent ligand for TRIM25 and its application to targeted protein ubiquitination” (Chemical Science, 2025)
The full data set covers some 21,000 targets. This sample favours those with the largest changes.

Compound: CC1Cc2ccccc2N1C(=O)C1CCCN(C1)C(=O)CCl (mixture of isomers) [TRIM25 ligand 11 (diastereomer mixture)]
Assay: probe-labelled cysteine peptide fold change vs DMSO (competition) (log2 fold change); higher = less target engagement (more negative = stronger competition)
Details: 10 µM; THP-1; incubation time: 4 h
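Also: competitive chemoproteomic profiling in live THP-1 cells with an iodoacetamide desthiobiotin (IA-DTB) probe, comparing probe-labelled peptide intensities in compound-treated cells against DMSO-treated controls.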

UniProt Q9BTW9, sequence (Q9BTW9 whole entry, looked up): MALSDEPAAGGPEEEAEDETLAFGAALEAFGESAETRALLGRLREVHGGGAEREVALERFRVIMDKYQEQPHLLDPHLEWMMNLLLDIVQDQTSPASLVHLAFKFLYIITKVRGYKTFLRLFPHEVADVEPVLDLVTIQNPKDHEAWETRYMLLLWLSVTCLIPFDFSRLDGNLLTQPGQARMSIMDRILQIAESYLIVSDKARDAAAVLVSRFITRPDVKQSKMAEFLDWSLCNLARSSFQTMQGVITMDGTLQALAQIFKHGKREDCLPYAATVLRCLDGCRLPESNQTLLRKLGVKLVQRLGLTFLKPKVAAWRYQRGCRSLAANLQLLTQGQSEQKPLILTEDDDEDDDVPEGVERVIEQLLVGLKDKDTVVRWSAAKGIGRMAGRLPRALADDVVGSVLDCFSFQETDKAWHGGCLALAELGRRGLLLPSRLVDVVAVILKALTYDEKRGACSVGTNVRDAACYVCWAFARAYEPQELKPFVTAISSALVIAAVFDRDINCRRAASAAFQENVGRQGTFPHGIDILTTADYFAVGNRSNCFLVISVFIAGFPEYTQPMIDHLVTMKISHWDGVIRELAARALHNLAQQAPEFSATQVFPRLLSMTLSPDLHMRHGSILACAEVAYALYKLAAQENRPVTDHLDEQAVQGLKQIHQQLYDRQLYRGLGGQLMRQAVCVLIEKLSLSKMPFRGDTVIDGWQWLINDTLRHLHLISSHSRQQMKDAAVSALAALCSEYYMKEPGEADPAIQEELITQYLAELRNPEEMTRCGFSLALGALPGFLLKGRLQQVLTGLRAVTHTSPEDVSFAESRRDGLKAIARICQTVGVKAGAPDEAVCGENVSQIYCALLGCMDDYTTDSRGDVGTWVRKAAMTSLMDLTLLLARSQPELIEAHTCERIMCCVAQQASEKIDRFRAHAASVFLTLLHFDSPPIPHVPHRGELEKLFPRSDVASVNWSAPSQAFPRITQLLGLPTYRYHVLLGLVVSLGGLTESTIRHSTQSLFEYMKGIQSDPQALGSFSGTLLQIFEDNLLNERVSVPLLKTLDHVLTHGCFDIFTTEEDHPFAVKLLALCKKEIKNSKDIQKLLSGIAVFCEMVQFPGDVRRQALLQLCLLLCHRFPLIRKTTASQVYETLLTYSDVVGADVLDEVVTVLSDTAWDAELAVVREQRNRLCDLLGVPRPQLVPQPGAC
UniProt P53597, sequence (P53597 whole entry, looked up): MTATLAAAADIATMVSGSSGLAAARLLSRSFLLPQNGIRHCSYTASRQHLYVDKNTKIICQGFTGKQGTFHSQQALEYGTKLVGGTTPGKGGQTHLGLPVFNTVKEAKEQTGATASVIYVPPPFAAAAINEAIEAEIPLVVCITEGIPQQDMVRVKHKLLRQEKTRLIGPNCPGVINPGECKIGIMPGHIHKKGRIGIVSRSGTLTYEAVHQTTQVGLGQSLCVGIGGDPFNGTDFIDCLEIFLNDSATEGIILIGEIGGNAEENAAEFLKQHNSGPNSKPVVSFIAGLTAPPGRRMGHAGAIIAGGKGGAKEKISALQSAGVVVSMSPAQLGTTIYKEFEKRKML
UniProt Q6P1X5, sequence (Q6P1X5 whole entry, looked up): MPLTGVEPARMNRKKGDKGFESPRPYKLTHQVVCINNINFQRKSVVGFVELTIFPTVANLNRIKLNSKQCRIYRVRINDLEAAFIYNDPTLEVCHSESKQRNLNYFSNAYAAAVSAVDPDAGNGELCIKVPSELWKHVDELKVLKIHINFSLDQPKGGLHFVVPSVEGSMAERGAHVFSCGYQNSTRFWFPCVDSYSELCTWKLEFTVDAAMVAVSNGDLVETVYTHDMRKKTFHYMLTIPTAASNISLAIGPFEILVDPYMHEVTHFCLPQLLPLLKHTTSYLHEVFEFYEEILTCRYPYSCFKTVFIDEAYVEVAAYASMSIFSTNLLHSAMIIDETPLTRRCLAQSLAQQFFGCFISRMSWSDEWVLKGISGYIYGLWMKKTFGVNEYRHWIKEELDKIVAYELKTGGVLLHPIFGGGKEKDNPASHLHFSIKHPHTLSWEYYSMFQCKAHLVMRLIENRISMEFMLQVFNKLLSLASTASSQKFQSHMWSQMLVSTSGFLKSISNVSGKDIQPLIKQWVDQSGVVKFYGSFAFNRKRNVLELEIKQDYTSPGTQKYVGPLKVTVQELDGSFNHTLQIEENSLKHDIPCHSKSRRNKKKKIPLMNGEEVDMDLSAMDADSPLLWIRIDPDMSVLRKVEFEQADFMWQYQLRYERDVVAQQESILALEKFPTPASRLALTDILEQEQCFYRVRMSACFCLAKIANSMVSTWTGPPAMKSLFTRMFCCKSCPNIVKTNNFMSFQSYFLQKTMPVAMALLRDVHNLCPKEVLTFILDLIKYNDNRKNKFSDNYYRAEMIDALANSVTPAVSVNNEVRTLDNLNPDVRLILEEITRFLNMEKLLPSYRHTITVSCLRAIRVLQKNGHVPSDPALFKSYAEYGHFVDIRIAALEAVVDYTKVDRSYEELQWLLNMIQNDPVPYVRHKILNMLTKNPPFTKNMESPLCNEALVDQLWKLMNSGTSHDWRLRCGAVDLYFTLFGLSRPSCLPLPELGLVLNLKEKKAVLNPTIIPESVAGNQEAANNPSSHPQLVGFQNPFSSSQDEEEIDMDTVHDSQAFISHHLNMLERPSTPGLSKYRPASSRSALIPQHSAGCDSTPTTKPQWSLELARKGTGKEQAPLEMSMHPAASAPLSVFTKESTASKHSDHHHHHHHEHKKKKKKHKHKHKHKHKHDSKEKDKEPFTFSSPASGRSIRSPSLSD
UniProt Q9Y5B9, sequence (Q9Y5B9 whole entry, looked up): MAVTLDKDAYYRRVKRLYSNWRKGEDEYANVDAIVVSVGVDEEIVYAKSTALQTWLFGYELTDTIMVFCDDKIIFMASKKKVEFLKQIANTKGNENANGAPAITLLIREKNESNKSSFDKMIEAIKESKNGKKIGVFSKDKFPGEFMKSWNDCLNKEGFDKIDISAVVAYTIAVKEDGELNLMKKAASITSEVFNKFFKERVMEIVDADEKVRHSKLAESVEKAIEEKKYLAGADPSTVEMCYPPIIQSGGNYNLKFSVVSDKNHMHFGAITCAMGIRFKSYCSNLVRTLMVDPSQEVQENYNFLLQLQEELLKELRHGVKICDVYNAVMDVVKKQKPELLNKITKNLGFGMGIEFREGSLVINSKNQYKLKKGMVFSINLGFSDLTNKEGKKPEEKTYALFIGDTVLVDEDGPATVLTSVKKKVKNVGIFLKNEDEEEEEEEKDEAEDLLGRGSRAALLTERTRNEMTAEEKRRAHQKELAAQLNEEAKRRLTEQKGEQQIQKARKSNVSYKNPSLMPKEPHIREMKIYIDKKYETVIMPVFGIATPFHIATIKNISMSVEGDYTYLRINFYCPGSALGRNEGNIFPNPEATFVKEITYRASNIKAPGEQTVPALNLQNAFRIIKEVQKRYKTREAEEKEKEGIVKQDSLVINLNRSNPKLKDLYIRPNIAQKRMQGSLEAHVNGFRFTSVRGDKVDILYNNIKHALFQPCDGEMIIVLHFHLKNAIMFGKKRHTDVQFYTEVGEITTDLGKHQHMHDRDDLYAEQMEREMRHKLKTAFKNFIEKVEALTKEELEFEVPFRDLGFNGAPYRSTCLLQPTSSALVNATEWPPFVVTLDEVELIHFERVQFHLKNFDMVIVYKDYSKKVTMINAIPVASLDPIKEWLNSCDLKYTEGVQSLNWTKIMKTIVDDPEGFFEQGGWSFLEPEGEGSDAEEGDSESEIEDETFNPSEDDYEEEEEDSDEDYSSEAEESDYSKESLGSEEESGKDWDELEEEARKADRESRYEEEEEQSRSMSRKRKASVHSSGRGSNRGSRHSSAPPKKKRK
UniProt Q8NHU6, sequence (Q8NHU6 whole entry, looked up): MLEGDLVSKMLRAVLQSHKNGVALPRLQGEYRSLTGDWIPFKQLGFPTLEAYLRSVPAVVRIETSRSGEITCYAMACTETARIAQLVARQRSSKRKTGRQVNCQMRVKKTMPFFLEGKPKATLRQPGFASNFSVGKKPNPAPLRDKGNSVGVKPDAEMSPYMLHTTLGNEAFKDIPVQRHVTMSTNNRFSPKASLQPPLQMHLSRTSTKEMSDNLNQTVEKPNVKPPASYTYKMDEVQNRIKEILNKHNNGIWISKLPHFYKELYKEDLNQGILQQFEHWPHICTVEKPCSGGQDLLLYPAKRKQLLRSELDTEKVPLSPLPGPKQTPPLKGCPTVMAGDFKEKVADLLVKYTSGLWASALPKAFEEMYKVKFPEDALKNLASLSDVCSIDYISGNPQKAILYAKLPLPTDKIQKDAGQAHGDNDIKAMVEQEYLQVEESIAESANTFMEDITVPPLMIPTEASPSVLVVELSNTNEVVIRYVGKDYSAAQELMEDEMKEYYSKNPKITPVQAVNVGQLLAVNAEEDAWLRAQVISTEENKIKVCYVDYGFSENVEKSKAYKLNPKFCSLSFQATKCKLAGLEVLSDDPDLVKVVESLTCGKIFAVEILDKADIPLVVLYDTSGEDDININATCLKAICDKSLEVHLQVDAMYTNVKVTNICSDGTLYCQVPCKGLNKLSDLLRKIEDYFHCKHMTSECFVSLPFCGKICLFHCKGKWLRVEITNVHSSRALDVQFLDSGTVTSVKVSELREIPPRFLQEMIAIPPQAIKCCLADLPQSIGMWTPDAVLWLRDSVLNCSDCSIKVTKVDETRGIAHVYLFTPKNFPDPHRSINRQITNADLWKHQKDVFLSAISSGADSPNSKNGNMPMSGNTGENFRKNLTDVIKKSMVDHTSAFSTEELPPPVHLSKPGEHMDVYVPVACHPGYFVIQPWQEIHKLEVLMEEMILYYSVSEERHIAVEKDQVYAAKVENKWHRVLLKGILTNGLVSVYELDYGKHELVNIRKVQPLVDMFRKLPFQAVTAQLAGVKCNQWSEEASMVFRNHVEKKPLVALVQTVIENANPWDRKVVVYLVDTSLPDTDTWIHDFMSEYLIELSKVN
UniProt Q969E4, sequence (Q969E4 whole entry): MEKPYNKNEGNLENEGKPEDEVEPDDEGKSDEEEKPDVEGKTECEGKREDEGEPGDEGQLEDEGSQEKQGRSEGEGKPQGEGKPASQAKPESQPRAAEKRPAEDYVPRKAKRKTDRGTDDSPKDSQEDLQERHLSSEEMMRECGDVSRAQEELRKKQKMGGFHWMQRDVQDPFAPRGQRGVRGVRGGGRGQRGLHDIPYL

Target	probe-labelled cysteine peptide fold change
SSH3_Q8TE77_634_TQAFQEQEQGQGQGQGEPCISSTPR (UniProt Q8TE77)	-0.0571
TBCD_Q9BTW9_457_GACSVGTNVR (UniProt Q9BTW9)	0.145
THBS1_P07996_754_IPDDRDNCPFHYNPAQYDYDRDDVGDR (UniProt P07996)	0.813
TCEAL3_Q969E4_44_TECEGKREDEGEPGDEGQLEDEGSQEK (UniProt Q969E4)	-0.32
SUPT16H_Q9Y5B9_574_INFYCPGSALGR (UniProt Q9Y5B9)	0.121
TOP2B_Q02880-2_7_SGGCGAGAGVGGGNGALTWVNNAAK (UniProt Q02880)	-0.0783
TIAL1_Q01085_205+209_NCTVYCGGIASGLTDQLMR (UniProt Q01085)	0.161
TADA2B_Q86TJ2_32+35_CTECQDIELCPECFSAGAEIGHHR (UniProt Q86TJ2)	0.502
TMEM94_Q12767_381_CIWGHFLR (UniProt Q12767)	-0.00858
TET3_O43151_1381_GKPWSPCK (UniProt O43151)	-0.294
TDRD7_Q8NHU6_284_EDLNQGILQQFEHWPHICTVEK (UniProt Q8NHU6)	0.0148
SUCLG1_P53597_172_LIGPNCPGVINPGECK (UniProt P53597)	-0.0627
TGFBRAP1_Q8WUH2_32_VNIECVECCGR (UniProt Q8WUH2)	-0.0319
THOC2_Q8NI27_743_DALLDHDLALPLCLLMAQQR (UniProt Q8NI27)	0.0629
TLE1_Q04724_47_IKEEFQFLQAQYHSLKLECEK<|>TLE2_Q04725_46_IKEEFQFLQAQYHSLKLECEK (UniProt Q04725+Q04724)	-0.573

Same assay, conditions: 50 µM; THP-1; incubation time: 4 h

Target	probe-labelled cysteine peptide fold change
TRIP6_Q15654_362+365+368_AYHPGCFTCVVCHR (UniProt Q15654)	0.0784
STK11IP_Q8N1F8_918_NCVSATEEEVTPQHR (UniProt Q8N1F8)	0.108
TES_Q9UGI8_22_MGLGHEQGFGAPCLK (UniProt Q9UGI8)	-0.176
TARSL2_A2RTX5_546_FQQDDAHIFCTVEQIEEEIK (UniProt A2RTX5)	0.235
TAF2_Q6P1X5_357_CLAQSLAQQFFGCFISR (UniProt Q6P1X5)	-0.862
TANC1_Q9C0D5_800_MDALSCFLIK (UniProt Q9C0D5)	0.0229
ST13_P50502_209_LLGHWEEAAHDLALACKLDYDEDASAMLK (UniProt P50502)	-0.574
